# The source made the active and inactive calls. How the source made its calls: active means hit-call score of the fitted dose curve at least 0.9, where 1 is the maximum; inactive means score below 0.9.
# Read-out: Nuclear factor NF-kappa-B p105 subunit (Homo sapiens) (UniProt P19838)
# Assay: LTEA_HepaRG_NFKB1: Life Technologies and Expression Analysis (LTEA) Assay for Nuclear Factor Kappa B Subunit 1 (NFKB1) using HepaRG (AID 2283521);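 further: TaqMan qRT-PCR transcript normalised to ACTB GAPDH and POLR2A housekeeping genes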
# Settings: mRNA level, 48 h; actives raise or lower the signal
# Method: LTEA_HepaRG is a cell based, multiplexed-readout assay that uses HepaRG, a human liver cell line, with measurements taken at 48 hours after chemical dosing on a 96-well plate.LTEA_HepaRG_NFKB1 is one of 102 assay component(s) measured in the LTEA HepaRG cell culture assay. It is a marker of Cell proliferation, survival, death.Data from the assay component LTEA_HepaRG_NFKB1 was analyzed into 1 endpoint. This assay endpoint, LTEA_HepaRG_NFKB1, was analyzed with bidirectional fitting relative to DMSO as the negative control and baseline of activity. Using a type of inducible reporter, measures of mRNA induction for gain or loss-of-signal activity can be used to understand regulation of transcription factor activity. To generalize the intended target to other relatable targets, this assay endpoint is annotated to the dna binding intended target family, where the subfamily is NF-kappa B.
# A total of 1060 chemcials from the ToxCast library were tested in eight-point concentration-response experiments. Cell culture and cytotoxicity assays were conducted at Thermo Fisher Scientific's Custom Services facility (Madison, WI). A single lot of human HepaRG cells (Thermo Fisher Scientific, Frederick, MD) was used for the cell culture experiments. 96-well format collagen type I coated plates of human HepaRG cells were prepared using established methods. Briefly, cryopreserved HepaRG cells were thawed, plated at a density of approximately 100,000 cells/well in HepaRG Thaw, Plate, and General Purpose media (HPRG770, Thermo Fisher Scientific), and incubated for 48 hours. 0.5% DMSO was selected as vehicle control to balance the requisite need of DMSO in HepaRG cultures to maintain differentiation (for example, baseline metabolism, proportions of hepatocytes vs. cholangiocytes), while enabling further hepatic receptor pathway activation (for example, PXR and CAR) in response to chemical exposure. 48 hours after plating, the culture medium was replaced with HepaRG Serum-Free Incudtion Media. Cells were exposed to each test chemical in duplicate and maintained in CO2 incubators for another 48 hours. Chemical plates were thawed to room temperature and 200x concentrations of treatment groups were prepared. 8-point conentration-reponse curves were made with the highest exposure at 100 uM, followed by half-log dilutions, all in 0.5% DMSO. Each test plate contained variouse controls, induction positive controls (1mM phenobarbital), cytotoxicity positive controls ([…] aflatoxin B1), vehicle controls (0.5% DMSO), and total lysis controls (0.5% DMSO). Cell morphology images were taken using an Essen IncuCyte FLR automated microscope, with six 96-well plates imaged in about 24 minutes. Images were captured and exported and JPEG files. Spent culture media was transfered to black-well plates for the LDH assay, and remaining media was sorted at -80 C for later use. Cells were treated with RLT buffer and frozen until shipped for gene expression analysis. Total RNA was isolated from the cell suspension in 75 uL of Buffer RLT (Qiagen, Germantown, MD 20874) by Quintiles/Expression Analysis (Durham, NC) using a custom isolation procedure. Total RNA from each plate well was transferred to a preamplification plate. Fluidigm's 96.96 Dynamic ArrayTM (Fluidigm, Amsterdam, the Netherlands) technology was used for gene expression analyses by quantitative reverse transcription polymerase chain reaction (qRT-PCR, performed by Quintiles/Expression Analysis, Durham, NC)89. Standard TaqManTM Assays (Applied Biosystems/ThermoFisher Scientific, Foster City, CA) were used to assess the expression of 93 genes selected based on their selectivity and sensitivity to important hepatic receptors known to be modulated by environmental chemicals; importance in human hepatocyte functionality; and hepatotoxicity. […]
# Sequence of Nuclear factor NF-kappa-B p105 subunit (Homo sapiens) (P19838 whole entry, looked up): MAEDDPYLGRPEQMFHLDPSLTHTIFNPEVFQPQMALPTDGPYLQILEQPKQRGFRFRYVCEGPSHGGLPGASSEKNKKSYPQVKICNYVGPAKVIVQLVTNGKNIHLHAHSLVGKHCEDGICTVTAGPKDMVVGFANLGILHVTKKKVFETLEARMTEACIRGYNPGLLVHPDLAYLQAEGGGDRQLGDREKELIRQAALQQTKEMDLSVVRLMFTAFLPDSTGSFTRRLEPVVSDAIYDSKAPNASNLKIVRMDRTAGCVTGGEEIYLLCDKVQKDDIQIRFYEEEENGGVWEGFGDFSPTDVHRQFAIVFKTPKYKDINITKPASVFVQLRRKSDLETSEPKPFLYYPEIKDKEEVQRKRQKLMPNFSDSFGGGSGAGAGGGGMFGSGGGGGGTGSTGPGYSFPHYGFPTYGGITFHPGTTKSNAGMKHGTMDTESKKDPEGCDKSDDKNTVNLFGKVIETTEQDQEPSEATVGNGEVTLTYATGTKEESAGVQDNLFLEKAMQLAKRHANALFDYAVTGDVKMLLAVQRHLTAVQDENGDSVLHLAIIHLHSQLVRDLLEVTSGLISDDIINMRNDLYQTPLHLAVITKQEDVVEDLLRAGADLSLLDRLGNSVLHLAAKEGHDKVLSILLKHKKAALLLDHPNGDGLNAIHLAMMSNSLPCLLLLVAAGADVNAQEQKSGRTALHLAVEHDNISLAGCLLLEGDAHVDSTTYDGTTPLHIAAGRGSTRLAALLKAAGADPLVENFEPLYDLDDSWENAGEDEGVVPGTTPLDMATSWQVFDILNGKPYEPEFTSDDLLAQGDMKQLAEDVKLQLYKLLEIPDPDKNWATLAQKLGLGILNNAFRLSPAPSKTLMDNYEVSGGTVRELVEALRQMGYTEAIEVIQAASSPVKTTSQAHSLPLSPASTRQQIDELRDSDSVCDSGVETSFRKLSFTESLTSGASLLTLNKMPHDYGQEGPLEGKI
row,Compound,outcome
1,O=P1(N(CCCl)CCCl)NCCCO1 (centres undefined),inactive
2,O=[N+]([O-])c1ccc(Cl)c(Cl)c1,inactive
3,Cc1ccc([N+](=O)[O-])cc1C,inactive
4,c1cc2c3c(cccc3c1)CC2,inactive
5,Cc1ccc(N)cc1N,inactive
6,O=C(O)C1C(C(=O)O)C2(Cl)C(Cl)=C(Cl)C1(Cl)C2(Cl)Cl (centres undefined),inactive
7,CCNc1nc(Cl)nc(NC(C)(C)C)n1,inactive
8,CCOc1ccc(C(C)(C)COCc2cccc(Oc3ccccc3)c2)cc1,inactive
9,Cc1cccc(N)c1,inactive
10,CCCCN(CCCC)SN(C)C(=O)Oc1cccc2c1OC(C)(C)C2,inactive
11,c1ccc(OP(Oc2ccccc2)Oc2ccccc2)cc1,inactive
12,c1nc[nH]n1,inactive
13,O=P(Oc1ccccc1)(Oc1ccccc1)Oc1ccccc1,inactive
14,[N-]=[N+]=[N-],inactive
15,CCOP(=S)(OCC)SCSCC,inactive
16,CCCCCCCc1ccc(O)cc1,inactive
17,CCN(CC)c1ccccc1,inactive
18,COCCOCCO,inactive
19,Nc1cc2c3c(c1)C(c1ccccc1)=N[C@@H](NC(=O)c1cccnc1)C(=O)N3CC2,inactive
20,CCOP(=S)(Oc1ccc([N+](=O)[O-])cc1)c1ccccc1 (centres undefined),inactive
21,CCCCN(CCCC)N=O,inactive
22,CC(C)(C)OOC(C)(C)C,inactive
23,CN(C)C(=O)Cl,inactive
24,O=[N+]([O-])c1ccccc1,inactive
25,CCC1(c2ccccc2)C(=O)N=C(O)NC1=O (centres undefined),inactive
26,CCOC(=O)c1ccccc1C(=O)OCC,inactive
27,CCC(C)(C)c1ccc(O)cc1,inactive
28,ClC1=C(Cl)C2(Cl)C3C(Cl)C(Cl)CC3C1(Cl)C2(Cl)Cl (centres undefined),inactive
29,ClC(Cl)c1ccccc1,inactive

# Source: PubChem BioAssay (EPA / NIEHS)
